Assay results published in PMC5540273 (PLoS ONE, 2017).
Where “and” joins values, the source holds several entries; their conditions need not be identical. Identical values can stand only once. Like-named read-outs stand apart in the source and are kept apart here.

Assays:
AKT3 = conditions: concentration: 1 μM, replicates: in singlicate, n = 1
AMPK-alpha1 = tested on: T1, AMPK-alpha1; conditions: concentration: 1 μM, replicates: in singlicate, n = 1
T1 construct: gene PRKAA1

ANKK1 = conditions: concentration: 1 μM, replicates: in singlicate, n = 1
ARK5 = tested on: T2, ARK5; conditions: concentration: 1 μM, replicates: in singlicate, n = 1
T2 construct: gene NUAK1

ASK1 = tested on: T3, ASK1; conditions: concentration: 1 μM, replicates: in singlicate, n = 1
T3 construct: gene MAP3K5

ASK2 = tested on: T4, ASK2; conditions: concentration: 1 μM, replicates: in singlicate, n = 1
T4 construct: gene MAP3K6

AURKA = conditions: concentration: 1 μM, replicates: in singlicate, n = 1
AURKB = conditions: concentration: 1 μM, replicates: in singlicate, n = 1
ALK = conditions: concentration: 1 μM, replicates: in singlicate; n = 1
AMPK-alpha2 = tested on: T5, AMPK-alpha2; conditions: concentration: 1 μM, replicates: in singlicate; n = 1
T5 construct: gene PRKAA2
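Also: KINOMEscan kinase panel screen.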

With `COc1ccc(-c2nc3n(c2-c2ccncc2)CCC3)cc1` [SKF-104493] the “%Inh” value (AKT3; 1 µM) was 19% and 0%, the “%Inh” value (AMPK-alpha1; 1 µM) was 11% and 9% and the “%Inh” value (ANKK1; 1 µM) was 0% and 16%. The “%Inh” value (ARK5; 1 µM) was 0% and 12%, the “%Inh” value (ASK1; 1 µM) was 0% and 2% and the “%Inh” value (ASK2; 1 µM) was 30% and 6%. The “%Inh” value (AURKA; 1 µM) was 16% and 23% and the “%Inh” value (AURKB; 1 µM) was 23% and 7%.

For `COc1ccc(NC(=O)Nc2ccc(C)c(-c3ccc(C(=O)Nc4ccncc4)cc3)c2)cc1` [GSK1398475], the “%Inh” value (AKT3) was 0%, the “%Inh” value (ALK) was 18% and the “%Inh” value (AMPK-alpha1) was 0%. The “%Inh” value (AMPK-alpha2) was 0%, the “%Inh” value (ANKK1) was 10% and the “%Inh” value (ARK5) was 0%. For the same molecule, the “%Inh” value (ASK1) was 4%, the “%Inh” value (ASK2) was 0% and the “%Inh” value (AURKA) was 4%. For the same molecule, the “%Inh” value (AURKB) was 0%.

In the case of `Nc1nc(-c2ccc3c(N)n[nH]c3c2)cc(N2CCC[C@@H](C(=O)Nc3ccccc3)C2)n1.O=C(O)C(F)(F)F.O=C(O)C(F)(F)F` [GSK2288359], the “%Inh” value (AKT3) is reported as 0%, the “%Inh” value (ALK) is reported as 5% and the “%Inh” value (AMPK-alpha1) is reported as 9%. For the same molecule, the “%Inh” value (AMPK-alpha2) was 26%, the “%Inh” value (ANKK1) was 12% and the “%Inh” value (ARK5) was 0%. For the same molecule, the “%Inh” value (ASK1) was 1%, the “%Inh” value (ASK2) was 0% and the “%Inh” value (AURKB) was 0%.

With `Cc1cc(N2CCC(NS(=O)(=O)c3ccc(F)cc3)CC2)nc(Nc2cccc(C#N)c2)n1.O=C(O)C(F)(F)F` [GSK1653537] the “%Inh” value (AKT3) was 0%, the “%Inh” value (ALK) was 7% and the “%Inh” value (AMPK-alpha1) was 0%. For the same molecule, the “%Inh” value (AMPK-alpha2) was 20%, the “%Inh” value (ANKK1) was 3% and the “%Inh” value (ARK5) was 15%. The “%Inh” value (ASK1) was 0%, the “%Inh” value (ASK2) was 3% and the “%Inh” value (AURKA) was 0%. For the same molecule, the “%Inh” value (AURKB) was 0%.

`Clc1cc(Nc2ncnc3cc[nH]c23)ccc1OCc1ccccn1` was tested, and the “%Inh” value (AKT3) was 5%, the “%Inh” value (ALK) was 0% and the “%Inh” value (AMPK-alpha1) was 20%. For the same molecule, the “%Inh” value (AMPK-alpha2) was 0%, the “%Inh” value (ANKK1) was 20% and the “%Inh” value (ARK5) was 0%. The “%Inh” value (ASK1) was 5%, the “%Inh” value (ASK2) was 0% and the “%Inh” value (AURKA) was 35%. The “%Inh” value (AURKB) was 13%.

With `CC(C)(C)c1ccc(-n2cnc3c(N)ncnc32)cc1` [SKF-97263] the “%Inh” value (AKT3) was 0%, the “%Inh” value (ALK) was 7% and the “%Inh” value (AMPK-alpha1) was 14%. The “%Inh” value (AMPK-alpha2) was 21%, the “%Inh” value (ANKK1) was 24% and the “%Inh” value (ARK5) was 10%. The “%Inh” value (ASK1) was 1%, the “%Inh” value (ASK2) was 1% and the “%Inh” value (AURKA) was 7%. For the same molecule, the “%Inh” value (AURKB) was 16%.

With `Cl.c1ccc(Cn2ccc3cc(Nc4ncnc5ccccc45)ccc32)cc1` [GW275568] the “%Inh” value (AKT3) was 0%, the “%Inh” value (ALK) was 0% and the “%Inh” value (AMPK-alpha1) was 11%. For the same molecule, the “%Inh” value (AMPK-alpha2) was 0%, the “%Inh” value (ANKK1) was 43% and the “%Inh” value (ARK5) was 29%. For the same molecule, the “%Inh” value (ASK1) was 1%, the “%Inh” value (ASK2) was 0% and the “%Inh” value (AURKA) was 17%. The “%Inh” value (AURKB) was 30%.

For `FC(F)(F)c1ccc(-c2cc(-c3c[nH]nc3-c3ccccn3)ccn2)cc1` [GW599550], the “%Inh” value (AKT3) was 0%, the “%Inh” value (ALK) was 24% and the “%Inh” value (AMPK-alpha1) was 4%. For the same molecule, the “%Inh” value (AMPK-alpha2) was 16%, the “%Inh” value (ANKK1) was 20% and the “%Inh” value (ARK5) was 0%. The “%Inh” value (ASK1) was 5%, the “%Inh” value (ASK2) was 0% and the “%Inh” value (AURKA) was 18%. For the same molecule, the “%Inh” value (AURKB) was 17%.

`Cl.Cl.c1ccc(-c2cc3ccncc3cc2OC2CCNCC2)cc1` [GSK1122999] was tested, and the “%Inh” value (AKT3) was 0%, the “%Inh” value (ALK) was 23% and the “%Inh” value (AMPK-alpha1) was 16%. For the same molecule, the “%Inh” value (AMPK-alpha2) was 22%, the “%Inh” value (ANKK1) was 0% and the “%Inh” value (ARK5) was 13%. For the same molecule, the “%Inh” value (ASK1) was 0%, the “%Inh” value (ASK2) was 4% and the “%Inh” value (AURKA) was 17%. For the same molecule, the “%Inh” value (AURKB) was 10%.

In the case of `Fc1ccc(-c2ncn(CCCNCc3ccccc3)c2-c2ccncc2)cc1`, the “%Inh” value (AKT3) is reported as 0%, the “%Inh” value (ALK) is reported as 0% and the “%Inh” value (AMPK-alpha1) is reported as 22%. For the same molecule, the “%Inh” value (AMPK-alpha2) was 0%, the “%Inh” value (ANKK1) was 0% and the “%Inh” value (ARK5) was 0%. For the same molecule, the “%Inh” value (ASK1) was 11%, the “%Inh” value (ASK2) was 1% and the “%Inh” value (AURKA) was 19%. For the same molecule, the “%Inh” value (AURKB) was 8%.

In the case of `Fc1ccc(Nc2nccc(-c3c(-c4ccc(Cl)cc4)nn4ncccc34)n2)cc1F` [GW829058], the “%Inh” value (AKT3) is reported as 15%, the “%Inh” value (ALK) is reported as 43% and the “%Inh” value (AMPK-alpha1) is reported as 17%. The “%Inh” value (AMPK-alpha2) was 0%, the “%Inh” value (ANKK1) was 10% and the “%Inh” value (ARK5) was 0%. For the same molecule, the “%Inh” value (ASK1) was 2%, the “%Inh” value (ASK2) was 26% and the “%Inh” value (AURKA) was 32%. The “%Inh” value (AURKB) was 27%.

With `Nc1nccc2scc(-c3ccc4c(c3)CCN4C(=O)Cc3cc(F)ccc3F)c12` [GSK2587663] the “%Inh” value (AKT3) was 0%, the “%Inh” value (ALK) was 8% and the “%Inh” value (AMPK-alpha1) was 0%. The “%Inh” value (AMPK-alpha2) was 11%, the “%Inh” value (ANKK1) was 1% and the “%Inh” value (ARK5) was 0%. The “%Inh” value (ASK1) was 6%, the “%Inh” value (ASK2) was 13% and the “%Inh” value (AURKA) was 0%. The “%Inh” value (AURKB) was 8%.

`Cc1ccc(O)cc1Nc1cc(C(F)(F)F)nc2ccc(-c3ccncc3)cc12` [GW630823] was tested, and the “%Inh” value (AKT3) was 0%, the “%Inh” value (ALK) was 0% and the “%Inh” value (AMPK-alpha1) was 0%. For the same molecule, the “%Inh” value (AMPK-alpha2) was 0%, the “%Inh” value (ANKK1) was 0% and the “%Inh” value (ARK5) was 0%. The “%Inh” value (ASK1) was 30%, the “%Inh” value (ASK2) was 0% and the “%Inh” value (AURKA) was 0%. The “%Inh” value (AURKB) was 0%.

With `O=c1cc(N2CCOCC2)nc2n(Cc3cccc(Cl)c3)ccn12` [GSK2296823] the “%Inh” value (AKT3) was 0%, the “%Inh” value (ALK) was 32% and the “%Inh” value (AMPK-alpha1) was 0%. The “%Inh” value (AMPK-alpha2) was 0%, the “%Inh” value (ANKK1) was 22% and the “%Inh” value (ARK5) was 14%. The “%Inh” value (ASK1) was 0%, the “%Inh” value (ASK2) was 0% and the “%Inh” value (AURKA) was 0%. For the same molecule, the “%Inh” value (AURKB) was 3%.

For `COc1cc2c(Nc3cccc(NC(=O)c4ccccc4)c3)ncnc2cc1OCCCN1CCOCC1` [GSK223810], the “%Inh” value (AKT3) was 0%, the “%Inh” value (ALK) was 21% and the “%Inh” value (AMPK-alpha1) was 18%. The “%Inh” value (AMPK-alpha2) was 12%, the “%Inh” value (ANKK1) was 16% and the “%Inh” value (ARK5) was 0%. The “%Inh” value (ASK1) was 0%, the “%Inh” value (ASK2) was 3% and the “%Inh” value (AURKA) was 25%. For the same molecule, the “%Inh” value (AURKB) was 23%.

For `CSc1ccc(NC2=C(c3ccccc3Cl)C(=O)NC2=O)cc1` [SB-342411], the “%Inh” value (AKT3) was 0%, the “%Inh” value (ALK) was 0% and the “%Inh” value (AMPK-alpha1) was 25%. The “%Inh” value (AMPK-alpha2) was 0%, the “%Inh” value (ANKK1) was 20% and the “%Inh” value (ARK5) was 0%. For the same molecule, the “%Inh” value (ASK1) was 0%, the “%Inh” value (ASK2) was 0% and the “%Inh” value (AURKA) was 21%. The “%Inh” value (AURKB) was 2%.

`Clc1ccc(-c2cc(-c3c[nH]nc3-c3ccccn3)ccn2)cc1` [GW681251] was tested, and the “%Inh” value (AKT3) was 0%, the “%Inh” value (ALK) was 19% and the “%Inh” value (AMPK-alpha1) was 2%. For the same molecule, the “%Inh” value (AMPK-alpha2) was 0%, the “%Inh” value (ANKK1) was 0% and the “%Inh” value (ARK5) was 4%. For the same molecule, the “%Inh” value (ASK1) was 0%, the “%Inh” value (ASK2) was 0% and the “%Inh” value (AURKA) was 4%. For the same molecule, the “%Inh” value (AURKB) was 8%.

For `Fc1cccc(COc2ccc(Nc3ncnc4nn5ccccc5c34)cc2Cl)c1` [GW689066], the “%Inh” value (AKT3) was 0%, the “%Inh” value (ALK) was 26% and the “%Inh” value (AMPK-alpha1) was 0%. The “%Inh” value (AMPK-alpha2) was 0%, the “%Inh” value (ANKK1) was 0% and the “%Inh” value (ARK5) was 11%. The “%Inh” value (ASK1) was 8%, the “%Inh” value (ASK2) was 0% and the “%Inh” value (AURKA) was 0%. The “%Inh” value (AURKB) was 0%.

With `COC(=O)c1cccc(NC(=O)NCCNc2ccnc(Nc3ccc(F)cc3)n2)c1` [GSK1379883] the “%Inh” value (AKT3) was 0%, the “%Inh” value (ALK) was 32% and the “%Inh” value (AMPK-alpha1) was 0%. For the same molecule, the “%Inh” value (AMPK-alpha2) was 18%, the “%Inh” value (ANKK1) was 1% and the “%Inh” value (ARK5) was 0%. For the same molecule, the “%Inh” value (ASK1) was 0%, the “%Inh” value (ASK2) was 0% and the “%Inh” value (AURKA) was 21%. The “%Inh” value (AURKB) was 0%.
